# According to PubChem BioAssay AID651598 (Sanford-Burnham Center for Chemical Genomics, 2012):
# “And” between values parts separate entries of the source, which are not always exact repeats. Equal entries are not always repeated.
# Target: C-X-C chemokine receptor type 6 (Homo sapiens) (UniProt O00574)
# Assay: apelin receptor (APJ) antagonists, SAR follow-up, counter-screen for CXCR6 antagonist project, cell-based, beta-arrestin, DiscoveRx, panel, CHO-K1 (AID 651598)
# Conditions: CHO-K1 PathHunter beta-arrestin luminescence, antagonist mode; run 5, at 80 µM (top of the series)
# Chain of C-X-C chemokine receptor type 6 (Homo sapiens) (O00574 whole entry, looked up): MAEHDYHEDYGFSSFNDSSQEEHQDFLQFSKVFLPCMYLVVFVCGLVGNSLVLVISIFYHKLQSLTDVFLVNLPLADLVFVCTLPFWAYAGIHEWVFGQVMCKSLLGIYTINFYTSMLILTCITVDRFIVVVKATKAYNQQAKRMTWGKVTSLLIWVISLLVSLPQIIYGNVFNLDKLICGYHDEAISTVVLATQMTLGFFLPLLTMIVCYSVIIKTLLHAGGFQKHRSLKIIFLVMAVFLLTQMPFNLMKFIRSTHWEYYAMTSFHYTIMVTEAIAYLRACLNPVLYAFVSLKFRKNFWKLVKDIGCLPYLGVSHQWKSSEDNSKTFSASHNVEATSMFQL
row,SMILES,inhibition
1,COc1cc(C(=O)NC2CC3CCCC(C2)N3CC(=O)Nc2ccccc2)cc(OC)c1OC (stereo not drawn),85.4% and 45.2% and 22.2%
2,COc1cc(C(=O)NC2CC3CCC(C2)N3CC(=O)Nc2ccccc2)cc(OC)c1OC (stereo not drawn),45.3% and 9.45%
3,COc1cc(C(=O)NC2CCN(CC(=O)Nc3ccccc3)CC2)cc(OC)c1OC,12%
